miR122 inh – activators of miR-122 sensor in Huh7 cells | Huh7 psiCHECK-miR122 Renilla luciferase sensor, 48 h | activation, % at 12.5 µM | hit rate 0.14% among 340,000 | AID 623901;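 active = mean activation of 30% or more, with every replicate also reaching 30%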;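 note: higher luciferase signal means stronger suppression of miR-122 activity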
Hits are given with their value; - = inactive. Only a selection was taken, and hits are over-represented in it overall.

SMILES | miR122 inh
C[C@@H]1CN([C@H](C)CO)C(=O)c2cc(C#CC3(O)CCCC3)cnc2O[C@H]1CN(C)Cc1cncnc1 | -
CCOC(=O)CCS(=O)(=O)c1nc(-c2ccccc2)cc(C(F)(F)F)n1 | 51.4
CC(C)CC#Cc1ccc2c(c1)O[C@H](CN(C)C(=O)c1cnccn1)[C@H](C)CN([C@H](C)CO)S2(=O)=O | 39.3
C[C@@H]1CN([C@H](C)CO)C(=O)c2cc(C#Cc3ccc(F)cc3)cnc2O[C@@H]1CN(C)CC1CCOCC1 | -
C[C@@H]1CN([C@@H](C)CO)S(=O)(=O)c2ccc(/C=C/c3ccccc3)cc2O[C@H]1CN(C)C(=O)Nc1cccc(F)c1 | -
CCC(=O)Nc1ccc2c(c1)C(=O)N(C)C[C@@H](OC)[C@@H](C)CN(C(C)=O)[C@@H](C)CO2 | -
CCS(=O)(=O)Nc1ccc2c(c1)C(=O)N(C)C[C@@H](OC)[C@@H](C)CN[C@@H](C)CO2 | -
N/C(Cc1cccc2ccccc12)=N\OC(=O)c1ccc2c(c1)OCO2 | -
CO[C@@H]1CN(C)C(=O)c2cc(NS(=O)(=O)c3ccccc3)ccc2OC[C@@H](C)N(C)C[C@H]1C | -
CC(C)CC#Cc1cnc2c(c1)C(=O)N([C@H](C)CO)C[C@H](C)[C@H](CN(C)C(=O)NC1CCCC1)O2 | -
C[C@@H]1CN([C@H](C)CO)C(=O)Cc2cc(NC(=O)Nc3ccccc3)ccc2O[C@@H]1CN(C)C(=O)Nc1cccc2ccccc12 | -
CC(C)C(=O)Nc1ccc2c(c1)C(=O)N(C)[C@H]1CC[C@H](CC(=O)NCc3cccc(F)c3)O[C@H]1CO2 | -
CC(=O)N(C)C[C@H]1Oc2cc(C#C[C@H](C)O)ccc2S(=O)(=O)N([C@@H](C)CO)C[C@@H]1C | -
C[C@@H]1CN([C@H](C)CO)C(=O)Cc2cc(NS(=O)(=O)c3ccc(Cl)cc3)ccc2O[C@@H]1CN(C)C(=O)Nc1ccc(C(F)(F)F)cc1 | -
C[C@@H]1CN([C@H](C)CO)C(=O)c2cc(C3=CCCCC3)cnc2O[C@@H]1CN(C)C(=O)c1ccc(F)cc1 | -
COc1cccc(NC(=O)N(C)C[C@H]2Oc3cc(-c4cccc(C(=O)N(C)C)c4)ccc3S(=O)(=O)N([C@@H](C)CO)C[C@H]2C)c1 | -
C[C@H]1CN([C@@H](C)CO)C(=O)c2cc(-c3ccncc3)cnc2O[C@@H]1CN(C)C(=O)c1ccccc1F | -
COc1ccc(C#Cc2cnc3c(c2)C(=O)N([C@H](C)CO)C[C@@H](C)[C@H](CN(C)CC2CCOCC2)O3)cc1 | -
CCC(=O)Nc1ccc2c(c1)OC[C@@H](C)NC[C@H](C)[C@@H](OC)CN(C)C2=O | -
COCC#Cc1ccc2c(c1)O[C@@H](CN(C)C(=O)C1CCCCC1)[C@@H](C)CN([C@H](C)CO)S2(=O)=O | -
CCCCOc1ccc(S(=O)(=O)Nc2ccc(NC(C)=O)cc2)cc1 | -
CCCNC(=O)N1[C@@H]2CN(C(=O)c3ccccc3)c3ccccc3[C@@H]2[C@@H]1CO | 36
COc1ccc(-c2cnc3c(c2)C(=O)N([C@H](C)CO)C[C@H](C)[C@@H](CN(C)C(=O)Cc2ccccc2)O3)cc1 | -
CCOC(=O)Nc1cc2c(c(N)n1)N=C(c1ccccc1)CN2 | -
COc1cccc(N2CCN(c3ncnc4c3[nH]c3ccc(F)cc34)CC2C)c1 (stereo not given) | 32
SMILES | miR122 inh
Cc1ccc(-c2ccc3c(c2)O[C@H](CN(C)Cc2cccc(C(=O)O)c2)[C@@H](C)CN([C@@H](C)CO)S3(=O)=O)cc1 | -
Cc1noc(C)c1NC(=O)N(C)C[C@@H]1Oc2ncc(C#Cc3cccc(F)c3)cc2C(=O)N([C@H](C)CO)C[C@@H]1C | -
C[C@@H]1CN([C@H](C)CO)S(=O)(=O)c2ccc(C#Cc3ccccc3)cc2O[C@@H]1CN(C)S(=O)(=O)c1ccccc1F | -
CCCNC(=O)N(C)C[C@@H]1Oc2cc(Br)ccc2S(=O)(=O)N([C@@H](C)CO)C[C@@H]1C | -
COC(=O)C[C@@H]1CC[C@@H]2[C@@H](COc3ccc(NS(=O)(=O)c4ccccc4F)cc3C(=O)N2C)O1 | 41.7
C[C@@H]1CN([C@H](C)CO)S(=O)(=O)c2ccc(/C=C/c3ccccc3)cc2O[C@H]1CN(C)C(=O)Nc1cccc(F)c1 | -
CC(C)C#Cc1ccc2c(c1)O[C@H](CN(C)C(=O)CC1CC1)[C@@H](C)CN([C@H](C)CO)S2(=O)=O | -
CCC(=O)Nc1ccc2c(c1)C(=O)N(C)C[C@@H](OC)[C@@H](C)CN(Cc1ccccc1OC)[C@@H](C)CO2 | -
CCC(=O)N(C)C[C@@H]1Oc2ncc(C#Cc3ccc(OC)cc3)cc2C(=O)N([C@H](C)CO)C[C@@H]1C | -
Cc1noc(C)c1NC(=O)Nc1ccc2c(c1)CC(=O)N([C@@H](C)CO)C[C@H](C)[C@@H](CN(C)Cc1ccc(Cl)c(Cl)c1)O2 | -
CCCCCCCCCCn1c2c(c(=N)c3c1CCC3)CCC2 | 66.2
COCC(=O)N(C)C[C@H]1Oc2cc(-c3cncnc3)ccc2S(=O)(=O)N([C@H](C)CO)C[C@H]1C | -
C[C@H]1CN([C@@H](C)CO)S(=O)(=O)c2ccc(-c3cccc(C#N)c3)cc2O[C@@H]1CN(C)C(=O)Nc1ccccc1F | -
CC1CCN(CCc2nc3cc(NC(=O)Nc4ccccc4)ccc3n2C)CC1 | 31
C[C@H]1CN([C@@H](C)CO)S(=O)(=O)c2ccc(C#Cc3ccccc3F)cc2O[C@@H]1CN(C)C(=O)Cc1ccccc1 | -
CC(=O)N(C)C[C@H]1Oc2cc(C#CC3CCCCC3)ccc2S(=O)(=O)N([C@@H](C)CO)C[C@H]1C | -
CC(C)C#Cc1ccc2c(c1)O[C@H](CN(C)C(=O)c1ccncc1)[C@H](C)CN([C@H](C)CO)S2(=O)=O | 52.8
C[C@H](CO)N1C[C@H](C)[C@H](CN(C)C(=O)c2ccncc2)Oc2cc(C#Cc3ccncc3)ccc2S1(=O)=O | -
COc1cccc(-c2ccc3c(c2)O[C@@H](CN(C)C(=O)C2CCCCC2)[C@H](C)CN([C@@H](C)CO)S3(=O)=O)c1 | -
C[C@H]1CN([C@@H](C)CO)C(=O)c2cc(C#CC3(O)CCCC3)cnc2O[C@@H]1CN(C)C(=O)C1CCCCC1 | -
COc1ccc(CN2CCc3c([nH]c4ccccc34)C2)c(OC)c1C | 42
COc1ccccc1-c1ccc2c(c1)O[C@H](CN(C)S(=O)(=O)c1ccc(C)cc1)[C@H](C)CN([C@@H](C)CO)S2(=O)=O | -
CCC(=O)Nc1ccc2c(c1)OC[C@H](C)N(Cc1ccccc1F)C[C@@H](C)[C@@H](OC)CN(C)C2=O | -
C[C@@H]1CN([C@@H](C)CO)S(=O)(=O)c2ccc(C#Cc3ccc(F)cc3)cc2O[C@@H]1CN(C)S(=O)(=O)c1cn(C)cn1 | -
CCCN(C)C[C@@H]1Oc2cc(C#CC3(O)CCCC3)ccc2S(=O)(=O)N([C@@H](C)CO)C[C@@H]1C | -

Screens as filed in PubChem BioAssay.
